Experimental data as given in PubChem BioAssay (NCATS).
Records with an inconclusive call do not appear. The source made the active and inactive calls. Unless noted, calls follow the shape of the dose curve; as a rule, active = well fitted inhibition curve with a large enough effect; inconclusive = small, poorly fitted or top-dose-only effect; inactive = flat fitted curve, though single readings scatter.

Tests used:
[1] = system: CP237; assay: qHTS profiling for inhibitors of Plasmodium falciparum proliferation (AID 504749);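 also: 0% = DMSO vehicle and full inhibition = artemisinin control; nearly all actives have a fitted effect of over 60% in size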; settings: P. falciparum in erythrocytes, SYBR Green DNA, 72 h; series mostly up to 28.7 µM
In short: (§1)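 Readout was DNA-dye fluorescence from lysed cultures, ex 485/em 535 nm. Parasitized red cells had grown 72 h with compound; data scaled between 0.29 uM artemisinin and DMSO wells and corrected using vehicle-only plates.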

[2] = system: CP238; assay: as above; settings: P. falciparum in erythrocytes, SYBR Green DNA, 72 h; series mostly up to 28.7 µM
In short: as §1

[3] = system: CP247; assay: as above; settings: P. falciparum in erythrocytes, SYBR Green DNA, 72 h; series mostly up to 28.7 µM
In short: as §1

[4] = system: CP250; assay: as above; settings: P. falciparum in erythrocytes, SYBR Green DNA, 72 h; series mostly up to 28.7 µM
In short: as §1

[5] = system: CP252; assay: as above; settings: P. falciparum in erythrocytes, SYBR Green DNA, 72 h; series mostly up to 28.7 µM
In short: as §1

[6] = system: CP256; assay: as above; settings: P. falciparum in erythrocytes, SYBR Green DNA, 72 h; series mostly up to 28.7 µM
In short: as §1

[7] = system: CP260; assay: as above; settings: P. falciparum in erythrocytes, SYBR Green DNA, 72 h; series mostly up to 28.7 µM
In short: as §1

[8] = system: CP262; assay: as above; settings: P. falciparum in erythrocytes, SYBR Green DNA, 72 h; series mostly up to 28.7 µM
In short: as §1

[9] = system: CP265; assay: as above; settings: P. falciparum in erythrocytes, SYBR Green DNA, 72 h; series mostly up to 28.7 µM
In short: as §1

[10] = system: CP266; assay: as above; settings: P. falciparum in erythrocytes, SYBR Green DNA, 72 h; series mostly up to 28.7 µM
In short: as §1

[11] = system: CP268; assay: as above; settings: P. falciparum in erythrocytes, SYBR Green DNA, 72 h; series mostly up to 28.7 µM
In short: as §1

[12] = system: CP269; assay: as above; settings: P. falciparum in erythrocytes, SYBR Green DNA, 72 h; series mostly up to 28.7 µM
In short: as §1

[13] = system: CP286; assay: as above; settings: P. falciparum in erythrocytes, SYBR Green DNA, 72 h; series mostly up to 28.7 µM
In short: as §1

[14] = system: CP291; assay: as above; settings: P. falciparum in erythrocytes, SYBR Green DNA, 72 h; series mostly up to 28.7 µM
In short: as §1

[15] = system: CP297; assay: as above; settings: P. falciparum in erythrocytes, SYBR Green DNA, 72 h; series mostly up to 28.7 µM
In short: as §1

[16] = system: CP305; assay: as above; settings: P. falciparum in erythrocytes, SYBR Green DNA, 72 h; series mostly up to 28.7 µM
In short: as §1

[17] = system: CP315; assay: as above; settings: P. falciparum in erythrocytes, SYBR Green DNA, 72 h; series mostly up to 28.7 µM
In short: as §1

[18] = system: CP325; assay: as above; settings: P. falciparum in erythrocytes, SYBR Green DNA, 72 h; series mostly up to 28.7 µM
In short: as §1

[19] = system: CP329; assay: as above; settings: P. falciparum in erythrocytes, SYBR Green DNA, 72 h; series mostly up to 28.7 µM
In short: as §1

[20] = system: CP335; assay: as above; settings: P. falciparum in erythrocytes, SYBR Green DNA, 72 h; series mostly up to 28.7 µM
In short: as §1

[21] = system: DFO2036; assay: as above; settings: P. falciparum in erythrocytes, SYBR Green DNA, 72 h; series mostly up to 28.7 µM
In short: as §1

[22] = system: DIV14; assay: as above; settings: P. falciparum in erythrocytes, SYBR Green DNA, 72 h; series mostly up to 28.7 µM
In short: as §1

[23] = system: DIV17; assay: as above; settings: P. falciparum in erythrocytes, SYBR Green DNA, 72 h; series mostly up to 28.7 µM
In short: as §1

[24] = system: DIV30; assay: as above; settings: P. falciparum in erythrocytes, SYBR Green DNA, 72 h; series mostly up to 28.7 µM
In short: as §1

[25] = system: Dd2; assay: as above; settings: P. falciparum in erythrocytes, SYBR Green DNA, 72 h; series mostly up to 28.7 µM
In short: as §1

[26] = system: ECU; assay: as above; settings: P. falciparum in erythrocytes, SYBR Green DNA, 72 h; series mostly up to 28.7 µM
In short: as §1

[27] = system: FAB9; assay: as above; settings: P. falciparum in erythrocytes, SYBR Green DNA, 72 h; series mostly up to 28.7 µM
In short: as §1

[28] = system: GB4; assay: as above; settings: P. falciparum in erythrocytes, SYBR Green DNA, 72 h; series mostly up to 28.7 µM
In short: as §1

[29] = system: HB3; assay: as above; settings: P. falciparum in erythrocytes, SYBR Green DNA, 72 h; series mostly up to 28.7 µM
In short: as §1

[30] = system: ICS; assay: as above; settings: P. falciparum in erythrocytes, SYBR Green DNA, 72 h; series mostly up to 28.7 µM
In short: as §1

[31] = system: JCK; assay: as above; settings: P. falciparum in erythrocytes, SYBR Green DNA, 72 h; series mostly up to 28.7 µM
In short: as §1

[32] = system: N140; assay: as above; settings: P. falciparum in erythrocytes, SYBR Green DNA, 72 h; series mostly up to 28.7 µM
In short: as §1

[33] = system: P93_24; assay: as above; settings: P. falciparum in erythrocytes, SYBR Green DNA, 72 h; series mostly up to 28.7 µM
In short: as §1

[34] = system: P94_40; assay: as above; settings: P. falciparum in erythrocytes, SYBR Green DNA, 72 h; series mostly up to 28.7 µM
In short: as §1

[35] = system: PAD; assay: as above; settings: P. falciparum in erythrocytes, SYBR Green DNA, 72 h; series mostly up to 28.7 µM
In short: as §1

[36] = system: PC15; assay: as above; settings: P. falciparum in erythrocytes, SYBR Green DNA, 72 h; series mostly up to 28.7 µM
In short: as §1

[37] = system: PC26; assay: as above; settings: P. falciparum in erythrocytes, SYBR Green DNA, 72 h; series mostly up to 28.7 µM
In short: as §1

[38] = system: PC49; assay: as above; settings: P. falciparum in erythrocytes, SYBR Green DNA, 72 h; series mostly up to 28.7 µM
In short: as §1

[39] = system: SC27B; assay: as above; settings: P. falciparum in erythrocytes, SYBR Green DNA, 72 h; series mostly up to 28.7 µM
In short: as §1

[40] = system: TAB109; assay: as above; settings: P. falciparum in erythrocytes, SYBR Green DNA, 72 h; series mostly up to 28.7 µM
In short: as §1

[41] = system: TAB113; assay: as above; settings: P. falciparum in erythrocytes, SYBR Green DNA, 72 h; series mostly up to 28.7 µM
In short: as §1

[42] = system: TAB165; assay: as above; settings: P. falciparum in erythrocytes, SYBR Green DNA, 72 h; series mostly up to 28.7 µM
In short: as §1

[43] = system: W2; assay: as above; settings: P. falciparum in erythrocytes, SYBR Green DNA, 72 h; series mostly up to 28.7 µM
In short: as §1

[44] = biological target: Nuclear receptor subfamily 1 group I member 2 (Rattus norvegicus) (UniProt Q9R1A7); assay: qHTS assay for small molecule activators of the rat pregnane X receptor (rPXR) signaling pathway (AID 651751; call rule not given here; also: 0% is about no effect); settings: rPXR reporter cells, luciferase (One-Glo), 24 h
[45] = qHTS assay for small molecule activators of the human pregnane X receptor (PXR) signaling pathway (AID 720659; call rule not given here; also: 0% is about no effect)

Nuclear receptor subfamily 1 group I member 2 (Rattus norvegicus), sequence (Q9R1A7 whole entry, looked up): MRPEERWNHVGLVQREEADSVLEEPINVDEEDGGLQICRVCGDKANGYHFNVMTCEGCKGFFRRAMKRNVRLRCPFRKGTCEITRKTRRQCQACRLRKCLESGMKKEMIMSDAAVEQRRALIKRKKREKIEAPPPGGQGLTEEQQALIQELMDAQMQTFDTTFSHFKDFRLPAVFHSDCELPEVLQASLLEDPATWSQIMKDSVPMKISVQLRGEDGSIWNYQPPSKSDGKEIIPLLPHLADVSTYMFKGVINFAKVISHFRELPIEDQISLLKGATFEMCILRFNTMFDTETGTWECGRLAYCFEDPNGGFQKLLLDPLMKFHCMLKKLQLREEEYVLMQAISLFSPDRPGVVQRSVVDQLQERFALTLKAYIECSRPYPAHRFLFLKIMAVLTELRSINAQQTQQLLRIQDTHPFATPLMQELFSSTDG

CC1CCC(C(C)C)C(O)C1 (stereo not given)
inactive: Potency [1] | Potency [2] | Potency [3] | Potency [4] | Potency [5] | Potency [6] | Potency [7] | Potency [8] | Potency [9] | Potency [10] | Potency [11] | Potency [12] | Potency [13] | Potency [14] | Potency [15] | Potency [16] | Potency [17] | Potency [18] | Potency [19] | Potency [20] | Potency [21] | Potency [22] | Potency [23] | Potency [24] | Potency [25] | Potency [26] | Potency [27] | Potency [28] | Potency [29] | Potency [30] | Potency [31] | Potency [32] | Potency [33] | Potency [34] | Potency [35] | Potency [36] | Potency [37] | Potency [38] | Potency [39] | Potency [40] | Potency [41] | Potency [42] | Potency [43] | max response [44] -4.79% | outcome [45]
